# Test results published in PubChem BioAssay (NCATS).
# Results filed as inconclusive are left out. Entries that show only a call come without a potency. Active and inactive are the calls of the source. The call rests on the fitted dose curve; in most records, active means well fitted inhibition curve with a large enough effect; inconclusive means small, poorly fitted or top-dose-only effect; inactive means no such curve, though single readings can be large or run the other way.
# Assays:
# Furin (Homo sapiens) = Furin (Homo sapiens) (UniProt P09958); experiment: Furin counterscreen qHTS for Zika virus inhibitors (AID 1347149); further: nearly all actives have a fitted effect of over 70% in size
# Text: Avindra Nath, Ph.D., National Institute of Neurological Disorders and Stroke (NINDS), Bethesda, MD
# Radhakrishnan Padmanabhan, Ph.D., Georgetown University (GU), Washington D.C.
# Zika Virus causes congenital defects, including microcephaly and is associated with Guillain-Barre syndrome, eningoencephalitis and myelitis in infected adult. […] Using a target-based approach, we hope to establish a screening paradigm to uncover novel, cell-active NS2B-NS3 protease (Zika Virus) specific inhibitors from NCATS' collection of small molecules using qHTS.
# Four assay panel was created to identify potential Zika Virus inhibitors. […]
# Human recombinant Furin Serine Protease was purchased from Peprotech (catalog #450-47; full length; Rocky Hill, NJ). […] Plates were then read immediately on a ViewLux High-throughput CCD imager (PerkinElmer, Waltham, MA) equipped with standard UV fluorescence optics (340(30) nm excitation, 450(20) nm emission), then incubated (37C, protected from light) for 15 or 30 minutes (~9% conversion). The change in fluorescence intensity over the 15-minute reaction period was normalized against no-inhibitor and no-enzyme controls and the resulting percent inhibition data were fitted to a 4-parameter Hill equation. […]
# [1] = molecular target: N-terminal Xaa-Pro-Lys N-methyltransferase 1 (Homo sapiens) (UniProt Q9BV86); experiment: qHTS Assay for Inhibitors of N-terminal methyltransferase 1 (NTMT1): LOPAC validation of the NTMT1 SAHH-coupled ThioGlo3 Assay (AID 1347143);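 further: SAH from peptide methylation measured as thiol fluorescence via SAHH coupling and ThioGlo3; nearly all actives have a fitted effect of over 70% in size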
# How it was run: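 Inhibition of NTMT1 methylation of peptide SPKRIA is followed by converting SAH with SAHH and labelling the released thiol with ThioGlo3. Plates are read at 340/450nm before and 30 min after reagent addition, both at room temperature.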
# [2] = test system: Zika virus NS2B-NS3 protease (unlinked); experiment: Optimization of GU AMC qHTS for Zika virus inhibitors: Unlinked NS2B-NS3 protease assay (AID 1347151); further: nearly all actives have a fitted effect of over 80% in size
# How it was run: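 In this qHTS, compounds acted on 25 nM unlinked Zika NS2B–NS3 in pH 8.0 Tris/Tween buffer. Cleavage of an AMC peptide ran 15 min at room temperature, to about 20% conversion.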
# Potency means the concentration at half of the fitted maximal effect.
# Sequence of N-terminal Xaa-Pro-Lys N-methyltransferase 1 (Homo sapiens) (Q9BV86 whole entry, looked up): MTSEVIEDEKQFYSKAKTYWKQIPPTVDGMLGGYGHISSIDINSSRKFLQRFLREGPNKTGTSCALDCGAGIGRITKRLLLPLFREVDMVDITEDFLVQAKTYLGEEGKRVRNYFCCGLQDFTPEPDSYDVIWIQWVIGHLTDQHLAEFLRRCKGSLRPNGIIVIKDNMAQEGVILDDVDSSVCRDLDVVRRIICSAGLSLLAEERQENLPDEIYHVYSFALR
# Sequence of Furin (Homo sapiens) (P09958 whole entry, looked up): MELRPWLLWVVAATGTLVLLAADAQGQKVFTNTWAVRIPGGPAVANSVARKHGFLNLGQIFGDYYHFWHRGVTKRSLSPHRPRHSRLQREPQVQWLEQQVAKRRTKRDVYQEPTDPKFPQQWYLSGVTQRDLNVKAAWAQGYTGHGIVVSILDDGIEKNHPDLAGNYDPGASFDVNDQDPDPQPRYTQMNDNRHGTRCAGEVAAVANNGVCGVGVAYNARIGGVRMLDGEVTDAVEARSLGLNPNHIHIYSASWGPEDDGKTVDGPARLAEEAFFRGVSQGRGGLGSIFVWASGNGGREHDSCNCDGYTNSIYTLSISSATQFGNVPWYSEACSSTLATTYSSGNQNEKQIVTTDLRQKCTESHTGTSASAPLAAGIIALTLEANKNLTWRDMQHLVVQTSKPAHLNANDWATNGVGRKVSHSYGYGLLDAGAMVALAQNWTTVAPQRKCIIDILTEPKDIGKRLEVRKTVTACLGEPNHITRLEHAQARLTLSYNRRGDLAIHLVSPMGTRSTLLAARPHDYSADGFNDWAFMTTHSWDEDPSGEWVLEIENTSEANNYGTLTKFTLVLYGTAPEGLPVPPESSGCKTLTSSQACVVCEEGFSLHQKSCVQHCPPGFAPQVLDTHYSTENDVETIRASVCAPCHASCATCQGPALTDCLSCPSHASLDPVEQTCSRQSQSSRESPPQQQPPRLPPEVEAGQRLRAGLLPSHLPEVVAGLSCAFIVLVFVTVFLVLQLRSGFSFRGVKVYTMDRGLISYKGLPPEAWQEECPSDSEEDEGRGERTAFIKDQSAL
SMILES,Potency (Furin (Homo sapiens)),Potency [1],Potency [2]
COC(=O)[C@H]1[C@H]2C[C@@H]3c4[nH]c5cc(OC)ccc5c4CCN3C[C@H]2C[C@@H](OC(=O)c2cc(OC)c(OC)c(OC)c2)[C@@H]1OC,27.1 µM (active),,
CCOC(=O)c1cnc2c(cnn2CC)c1NN=C(C)C,inactive,,
NC(Cc1ccc(Cl)cc1)C(=O)O (centres undefined),,inactive,inactive
NC(=O)c1ncn([C@@H]2O[C@H](CO)[C@@H](O)[C@H]2O)c1O,,inactive,inactive
O=C(O)CP(=O)(O)O,,inactive,inactive
NC(=O)c1cn(Cc2c(F)cccc2F)nn1,,inactive,inactive
CCN(CC)CCNC(=O)c1cc(S(C)(=O)=O)ccc1OC,,inactive,inactive
CN=C(NC#N)NCCSCc1nc[nH]c1C,,inactive,inactive
Cc1ccc(/C(=C\CN2CCCC2)c2ccccn2)cc1,,inactive,inactive
CN(C)[C@@H]1C(=O)C(C(N)=O)=C(O)[C@@]2(O)C(=O)C3=C(O)c4c(O)ccc(Cl)c4[C@@H](O)[C@H]3C[C@@H]12,,56.2 µM (active),inactive
c1ccc2c(c1)CCCC2C1=NCCN1 (centres undefined),,inactive,inactive
Brc1c(NC2=NCCN2)ccc2nccnc12,,50.1 µM (active),inactive
CC1=NS(=O)(=O)c2cc(Cl)ccc2N1,,inactive,inactive
CCCN(CCC)CCc1cccc2c1CC(=O)N2,,inactive,inactive
Cc1nc2c([nH]1)c(=O)n(C)c(=O)n2Cc1ccco1,,inactive,inactive
N[C@@H](COP(=O)(O)O)C(=O)O,,inactive,inactive
CCCOc1ccccc1-c1nc2n[nH]nc2c(=O)[nH]1,,inactive,inactive
O=C(O)CN(CCN(CC(=O)O)CC(=O)O)CCN(CC(=O)O)CC(=O)O,,inactive,inactive
O=C(CCCN1CCC(O)(c2cccc(C(F)(F)F)c2)CC1)c1ccc(F)cc1,,inactive,inactive
COc1cc(C(=O)OCCCN2CCCN(CCCOC(=O)c3cc(OC)c(OC)c(OC)c3)CC2)cc(OC)c1OC,,inactive,inactive
C[C@]12CCC(=O)C=C1CC[C@@H]1[C@@H]2C(=O)C[C@@]2(C)[C@H]1CC[C@]2(O)C(=O)CO,,inactive,inactive
COCCCC/C(=N\OCCN)c1ccc(C(F)(F)F)cc1,,inactive,inactive
CN(C)C(=O)Oc1ccc[n+](C)c1,,inactive,inactive
CN1CCN(C2=Nc3ccccc3Oc3ccc(Cl)cc32)CC1,,inactive,inactive

SMILES,Potency (Furin (Homo sapiens)),Potency [1],Potency [2]
COc1ccc(CCN(C)CCCC(C#N)(c2cc(OC)c(OC)c(OC)c2)C(C)C)cc1OC (centres undefined),,inactive,inactive
CCCC(C(=O)OCCN(CC)CC)(c1ccccc1)c1ccccc1,,inactive,inactive
Cc1nnc(SCC2=C(C(=O)O)N3C(=O)[C@@H](NC(=O)Cn4cnnn4)[C@H]3SC2)s1,,50.1 µM (active),inactive
CN(C)C(=O)Oc1cccc([N+](C)(C)C)c1,,inactive,inactive
O=C(CCNNC(=O)c1ccncc1)NCc1ccccc1,,inactive,inactive
NC(N)=NC(=O)Cc1c(Cl)cccc1Cl,,inactive,inactive
CO[C@@]1(NC(=O)CSCC#N)C(=O)N2C(C(=O)O)=C(CSc3nnnn3C)CS[C@@H]21,,inactive,inactive
CCn1ccnc1CC1COc2ccccc2O1 (centres undefined),,inactive,inactive
CCOC(=O)C1=C(C)NC(C)=C(C(=O)OC)C1c1cccc([N+](=O)[O-])c1 (centres undefined),,inactive,inactive
NC(=O)N1c2ccccc2C=Cc2ccccc21,,inactive,inactive
O=C1NCN(c2ccccc2)C12CCN(CCCC(c1ccc(F)cc1)c1ccc(F)cc1)CC2,,inactive,inactive
C[N+](C)(C)CCOC(N)=O,,inactive,inactive
COC(=O)C1=C(C)NC(C)=C(C(=O)OCCN(C)Cc2ccccc2)C1c1cccc([N+](=O)[O-])c1 (centres undefined),,inactive,inactive
O=c1[nH]c(=O)n([C@H]2C[C@H](O)[C@@H](CO)O2)cc1Br,,inactive,inactive
C[C@]12CCC(=O)C=C1CC[C@@H]1[C@@H]2CC[C@@]2(C)[C@H]1CC[C@]2(O)C(=O)CO,,inactive,inactive
C[C@@H](O)[C@H]1C(=O)N2C(C(=O)O)=C(SCCN=CN)C[C@H]12,,inactive,inactive
CCOC(=O)C1=C(C)NC(C)=C(C(=O)OC)C1c1cccc(Cl)c1Cl (centres undefined),,56.2 µM (active),26.7 µM (active)
CCCCNC(=O)NS(=O)(=O)c1ccc(C)cc1,,inactive,inactive
C=CCc1ccccc1OCC(O)CNC(C)C (centres undefined),,inactive,inactive
CN(C)CC[C@@H](c1ccc(Br)cc1)c1ccccn1,,inactive,inactive
CC(C)(C)NCC(O)c1cc(O)cc(O)c1 (centres undefined),,inactive,inactive
CN(C(=O)CCCOc1ccc2[nH]c(=O)ccc2c1)C1CCCCC1,,79.4 µM (active),26.7 µM (active)
COCCc1ccc(OCC(O)CNC(C)C)cc1 (centres undefined),,inactive,inactive
NC1=NCC2c3ccccc3Cc3ccccc3N12 (centres undefined),,inactive,inactive

SMILES,Potency (Furin (Homo sapiens)),Potency [1],Potency [2]
NC(N)=N/N=C/c1c(Cl)cccc1Cl,,inactive,inactive
CN(C)CCCN1c2ccccc2Sc2ccccc21,,44.7 µM (active),inactive
CCN(Cc1ccncc1)C(=O)C(CO)c1ccccc1 (centres undefined),,inactive,inactive
CNC1(C)C2CCC(C2)C1(C)C (centres undefined),,inactive,inactive
CC(N=C(NC#N)Nc1ccncc1)C(C)(C)C (centres undefined),,inactive,inactive
CC(=O)OCC1=C(C(=O)O)N2C(=O)[C@@H](NC(=O)Cc3cccs3)[C@H]2SC1,,inactive,inactive
FC(F)(F)c1ccccc1-n1ccnc1,,inactive,inactive
Nc1c2c(nc3ccccc13)CCCC2O (centres undefined),,inactive,inactive
COc1ccc([C@@H]2Sc3ccccc3N(CCN(C)C)C(=O)[C@@H]2OC(C)=O)cc1,,inactive,inactive
Nc1ncn([C@@H]2O[C@H](CO)[C@@H](O)[C@H]2O)c(=O)n1,,inactive,inactive
CC(C)(Oc1ccc(CCNC(=O)c2ccc(Cl)cc2)cc1)C(=O)O,,inactive,inactive
CCC(=O)c1ccc2c(c1)N(CCCN(C)C)c1ccccc1S2,,39.8 µM (active),inactive
NC/C=C/C(=O)O,,inactive,inactive
OC(CCN1CCCCC1)(c1ccccc1)C1CCCCC1 (centres undefined),,inactive,inactive
CN(C)CCN(Cc1cccs1)c1ccccn1,,inactive,inactive
CC[N+](C)(C)c1cccc(O)c1,,inactive,inactive
CC(C(=O)O)c1ccc(CC2CCCC2=O)cc1 (centres undefined),,inactive,inactive
CCN(CC)CCNC(=O)c1ccc(NC(C)=O)cc1,,inactive,inactive
CNCCC(Oc1ccccc1OC)c1ccccc1 (centres undefined),,inactive,inactive
CCCN(CCC)C(=O)C(CCC(=O)O)NC(=O)c1ccccc1 (centres undefined),,inactive,inactive
CC(=O)OC(C)C[N+](C)(C)C (centres undefined),,inactive,inactive
NS(=O)(=O)c1cc2c(cc1Cl)NC(C1CC3C=CC1C3)NS2(=O)=O (centres undefined),,inactive,inactive
CC(=O)Oc1cc(C(C)C)c(OCCN(C)C)cc1C,,inactive,
